Screening results from PubChem BioAssay.
TWEAK-Fn14 inh: inhibitors of TWEAK-Fn14 interaction signaling. TWEAK-stimulated Fn14 reporter cells, luciferase luminescence, 8 h. hit rate 2% among 360,000. inhibition, % at 10 µM; in the data active = inhibition above about 50%
HSP90 inh: inhibitors of HSP90 luciferase refolding in rabbit reticulocyte lysate. luciferase refolding luminescence, 3 h. inhibition, % at 5.6 µM. hit rate 0.91% among 290,000. AID 1789;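 active = inhibition above the screen-wide mean plus 3 SD, computed separately per campaign, cut at about 16% in these data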;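 also: 0% = DMSO wells and 100% = 60 µM geldanamycin wells; inhibitors lower the luminescence because luciferase stays unfolded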
LGR2 antag: inhibitors of bursicon-induced Drosophila LGR2 receptor cAMP signaling; inhibition, % at 9.99 µM; HEK293 LGR2, CRE-luciferase, bursicon-stimulated, 4 h; AID 720647; hit rate 0.35% among 380,000;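 active = drop in luminescence signal, shown as inhibition above about 50% in the replicate tests, limit read from the data, passing the limit was not always enough; inconclusive = probably only some replicates passing the limit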;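 also: agonist challenge used bursicon conditioned medium at about half maximal strength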
TROY signal inh: TROY signaling inhibition. hit rate 0.98% among 360,000. AID 1347056. inhibition, % at 10 µM. Q293 LMP1-TROYcd NF-kB luciferase reporter, 4 h;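 active = compounds whose plate-normalised and pattern-corrected inhibition of the luciferase reporter signal at the single screening dose is 50% or more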
HSP90 confirm: HSP90 inhibition, confirmation assay; shares compounds with HSP90 inh; rabbit reticulocyte lysate, luciferase refolding luminescence, 3 h; inhibition, % at 5.9 µM; hit rate 64% among 2,300; in the data active = inhibition above about 18%;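 also: 0% = vehicle wells and 100% = reference inhibitor wells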
FLuc counter: blocks native firefly luciferase in HSP90 counter-screen | shares compounds with HSP90 inh | purified native firefly luciferase, luminescence | inhibition, % at 5.9 µM | hit rate 48% among 2,300 | AID 1847;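 active = inhibition above the mean inhibition of all tested sample wells plus 3 SD, cut at about 10% in these data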;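 also: 0% = DMSO with luciferase and 100% = wells lacking luciferase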
Target sequence (P08659 whole entry, looked up): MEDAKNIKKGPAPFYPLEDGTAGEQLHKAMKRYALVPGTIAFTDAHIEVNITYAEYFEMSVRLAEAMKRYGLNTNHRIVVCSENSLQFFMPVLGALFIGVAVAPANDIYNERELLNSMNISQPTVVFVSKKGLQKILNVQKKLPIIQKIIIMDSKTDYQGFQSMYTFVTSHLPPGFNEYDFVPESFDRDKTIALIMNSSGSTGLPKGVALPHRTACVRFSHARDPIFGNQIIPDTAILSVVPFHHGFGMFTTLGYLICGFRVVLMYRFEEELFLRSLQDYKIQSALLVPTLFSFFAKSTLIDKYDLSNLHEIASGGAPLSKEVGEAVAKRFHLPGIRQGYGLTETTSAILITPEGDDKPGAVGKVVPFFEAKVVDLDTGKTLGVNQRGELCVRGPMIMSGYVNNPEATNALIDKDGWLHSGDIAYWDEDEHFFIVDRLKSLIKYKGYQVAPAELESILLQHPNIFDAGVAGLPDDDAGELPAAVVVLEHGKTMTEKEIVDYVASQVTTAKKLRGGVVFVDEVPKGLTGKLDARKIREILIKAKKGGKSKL
* hit, by the source's call; ? = inconclusive; · = no result given. Sampled rows, rich in hits. Any-hit rate of the full collection: about 2.2%.

SMILES	TWEAK-Fn14 inh	HSP90 inh	LGR2 antag	TROY signal inh	HSP90 confirm	FLuc counter
COc1cccc2[nH]c3c(N4CCCCC4)ncnc3c12	-53	-2	·	-25	·	·
N#CCCSc1ncnc2c1oc1ccccc12	-22	26*	·	-7	-11	-20
CC(C)c1ccc(OCc2ccc(C(=O)N3CCCC3)o2)cc1	-16	17*	-84	10	24*	-15
CO[C@H]1CN(C)C(=O)c2ccc(NC(=O)C3CC3)cc2OC[C@@H](C)N(Cc2cc(F)ccc2F)C[C@H]1C	·	·	1	·	·	·
O=C(O)c1cccc(OCc2ccccc2Cl)c1	11	28*	·	-27	53*	27*
CC(=O)N1[C@H](CO)[C@@H](c2ccccc2)[C@@H]1CN(C)C(=O)c1ccccc1F	·	·	5	·	·	·
O=C(CN1C(=O)c2ccccc2S1(=O)=O)c1ccc(Cl)cc1Cl	105*	89*	103*	87*	91*	29*
CCCC#Cc1ccc([C@H]2[C@H](CO)N3C(=O)CN(C(=O)Nc4cccc(F)c4)C[C@@H]23)cc1	·	·	5	·	·	·
Cc1ccc(S(=O)(=O)NCC[C@@H]2CC[C@@H](NC(=O)c3ccccn3)[C@@H](CO)O2)cc1	·	·	6	·	·	·
CN(C)CC(=O)Nc1ccc2c(c1)[C@H]1C[C@H](CC(=O)NCCc3ccccc3)O[C@H](CO)[C@H]1O2	·	·	-16	·	·	·
Cc1ccc(-c2ccnc3c(Cl)c(C)nn23)cc1	-4	3	1	-17	·	·
Cn1c2ccccc2c(=O)n2c(=O)c3ccccc3cc12	·	19*	·	·	23*	-1
CN=Cc1sc2ccccc2c1O	-1	34*	-61	48	-1	-9
COc1ccc(S(=O)(=O)N[C@@H]2CC[C@H](CC(=O)NCCc3ccccc3)O[C@H]2CO)cc1	·	·	9	·	·	·
O=C(N/N=C/c1cc(O)ccc1Br)c1cccnc1	-19	37*	7	11	-4	-8
O=C1CC(c2ccc3c(c2)OCCO3)Oc2ccccc21 (stereo unspecified)	-11	-5	-62	1	·	·
CCOc1cc(-c2c(C#N)c(N)nc3c2CCCC3C)ccc1O (stereo unspecified)	26	-2	·	16	·	·
N#C[C@@H]1[C@@H](c2ccccc2C2=CCCCC2)[C@@H](CO)N1C(=O)Cc1ccncc1	·	·	0	·	·	·
O=C(C[C@@H]1CC[C@H]2[C@@H](COC[C@@H](O)CN2Cc2nccs2)O1)NCc1ccccc1	·	·	9	·	·	·
O=C(Nc1ccc(CN2CCOCC2)cc1)c1ccc(-c2ccc(Cl)cc2Cl)o1	30	4	6	35	·	·
COCC(=O)N1C[C@H](C)[C@@H](OC)CN(C)C(=O)c2ccc(NS(C)(=O)=O)cc2OC[C@@H]1C	·	·	16	·	·	·
CCc1cc(=O)oc2cc(OCc3ccc(C(=O)O)o3)ccc12	-25	27*	-22	-50	33*	-3
Cc1cc2ccccc2n1CCNC(=O)c1ccc(Br)o1	8	17*	8	7	1	-7
O=C(NC1CC1)c1ccc(-c2nc3ccccc3s2)s1	97*	76*	·	71*	80*	77*
CO[C@@H]1CN(C)C(=O)c2ccc(NC(=O)C3CCCC3)cc2OC[C@H](C)N(CC2CC2)C[C@H]1C	·	·	9	·	·	·
SMILES	TWEAK-Fn14 inh	HSP90 inh	LGR2 antag	TROY signal inh	HSP90 confirm	FLuc counter
CCOC(=O)N1CCC(N2C(=O)c3ccccc3C2Nc2ccc3c(C)cc(=O)oc3c2)CC1 (stereo unspecified)	-8	18*	-14	10	2	0
O=C1c2cccc(O)c2C(=O)c2c(O)cccc21	·	-1	·	·	·	·
CCN(CC)c1ccc(/C=C(\C#N)c2ccccn2)cc1	77*	21*	·	71*	70*	60*
C[C@H](CO)N1C[C@H](C)[C@H](CN(C)Cc2ccc(C(F)(F)F)cc2)OCCCC[C@H](C)Oc2ccc(NC(=O)CCCN(C)C)cc2C1=O	·	·	18	·	·	·
O=C(c1ccc(-c2nc3ccccc3s2)s1)N1CCOCC1	·	64*	76*	·	85*	79*
CN(c1ccccc1)S(=O)(=O)c1ccc(C(=O)NCCc2ccc(F)cc2)cc1	40	2	20	-3	·	·
S=C(NCCc1ccccn1)NC1CCCCC1	-24	23*	-5	-42	1	-11
CCCNC(=O)N1CC(=O)N2[C@H](CO)[C@@H](c3ccc(C#Cc4ccc(F)cc4)cc3)[C@@H]2C1	·	·	-8	·	·	·
NC(=S)N/N=C/c1cn(-c2ccccc2)nc1-c1cccnc1	-5	30*	4	-30	1	-8
CC(C)NC(=O)NC(=O)COC(=O)CCCSc1nc2ccccc2s1	-3	6	12	8	·	·
COc1ccc([C@H]2CC(=O)C=C(c3cc(Cl)ccc3C)C2)cc1	15	·	0	-3	·	·
CCCNC(=O)N[C@@H]1C=C[C@@H](CC(=O)NC2CCCCC2)O[C@H]1CO	·	·	8	·	·	·
CC(C)c1ccc(/C=C2\SC(N3CCCC3)=NC2=O)cc1	46	19*	-9	32	4	3
COc1ccccc1N(Cc1ccccc1)S(=O)(=O)c1cccc(C(=O)Nc2cc(C)ccn2)c1	66*	38*	55*	55*	58*	41*
Cc1c(/C(O)=C2/C(=O)C(=O)N(CCN3CCOCC3)C2c2cccs2)cnn1-c1ccccc1 (stereo unspecified)	53*	45*	·	60*	47*	40*
CC(C)(C)c1ccc(C(=O)Nc2ccc(C=C(C#N)C#N)cc2)cc1	-2	39*	-69	-5	45*	-16
O=C(N/N=C/c1ccccc1[N+](=O)[O-])c1ccc2c(c1)OCCO2	22	22*	?	-16	58*	36*
Cc1cc(C(=O)Cn2nc(C(=O)O)c3ccccc3c2=O)c(C)n1-c1ccccc1	35	25*	-49	70*	62*	31*
O=S(=O)(Cc1ccccc1)N(O)c1ccccc1	5	88*	0	11	92*	0
O=C(O)/C=C/c1ccc(S(=O)(=O)Nc2ccc(OCc3ccccc3)cc2)cc1	14	-3	3	34	·	·
CCOC(=O)c1ccc(COc2ccc(C(C)C)cc2)o1	-21	33*	-132	-83	71*	-13
Cc1ccc(-c2ccc(/C=N/NC(=O)c3ccccc3O)o2)cc1	·	22*	·	·	-3	-11
CCC(=O)Nc1ccc2oc(-c3cccc(C)c3)nc2c1	74*	24*	·	29	40*	35*
COc1ccc(Nc2nc(-c3sc(N)nc3C)cs2)cc1	-14	30*	·	-31	-4	-21
C=CCN1C(=O)N(c2ccc(Cl)cc2)C(=O)C1CC(=O)Nc1ccc(F)cc1 (stereo unspecified)	38	-2	15	6	·	·
NC(=O)NC(=O)C(Nc1ccc(N2CCCCC2)cc1)c1ccccc1 (stereo unspecified)	37	23*	-30	44	10	6
CCOc1ccc(NC(=O)c2cc(F)c(F)cc2Cl)cc1OCC	5	24*	-15	6	4	-2
O=C(C[C@H]1CC[C@@H](NC(=O)c2ccncc2)[C@H](CO)O1)NCC1CC1	·	·	-3	·	·	·
C[C@H]1CN([C@@H](C)CO)C(=O)c2cccc(NS(=O)(=O)c3cn(C)cn3)c2O[C@@H]1CN(C)C(=O)Nc1ccc2c(c1)OCO2	·	·	-18	·	·	·
